Source: the supplement of paper PMC7411054
Structures can show the parent of a compound that is named as a salt.

Tests used:
Details in all cases: treatment time: 24 h
[1] = system: HepG2-GM130-SQSTM1; experiment: lowest phenotypically active concentration; higher = less potent
Procedure, shortened: (§1)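 After 24 h at 0.3, 1, 3 or 9 µM, with four wells per treatment, fifteen gene-edited A549, HepG2 and WPMY1 reporter lines carrying BFP, GFP and RFP/FusionRed were imaged live. Each well's live-cell features were expressed relative to solvent control wells. Deviation required ≥3 of 4 wells past the 95th percentile of control Euclidean distances, and reproducibility a median replicate Pearson correlation over the 95th percentile of non-replicates. Phenotypic activity rested on both.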

[2] = system: A549-ACTB-RAB5A; experiment: phenotypically active (imaging signature differs from DMSO and reproducible) at any of 0.3-9 uM (binary (1 = active, 0 = inactive)); higher = active
Procedure, shortened: as §1

[3] = system: A549-CANX-COX4; experiment: as above
Procedure, shortened: as §1

[4] = system: A549-GM130-SQSTM1; experiment: as above
Procedure, shortened: as §1

[5] = system: A549-TP53BP1-CLTA; experiment: as above
Procedure, shortened: as §1

[6] = system: A549-TUBA1B-RELA; experiment: as above
Procedure, shortened: as §1

[7] = system: HepG2-ACTB-RAB5A; experiment: as above
Procedure, shortened: as §1

[8] = system: HepG2-CANX-COX4; experiment: as above
Procedure, shortened: as §1

[9] = system: HepG2-GM130-SQSTM1; experiment: as above
Procedure, shortened: as §1

[10] = system: HepG2-TP53BP1-CLTA; experiment: as above
Procedure, shortened: as §1

[11] = system: HepG2-TUBA1B-RELA; experiment: as above
Procedure, shortened: as §1

[12] = system: WPMY1-ACTB-RAB5A; experiment: as above
Procedure, shortened: as §1

[13] = system: WPMY1-CANX-COX4; experiment: as above
Procedure, shortened: as §1

[14] = system: WPMY1-GM130-SQSTM1; experiment: as above
Procedure, shortened: as §1

[15] = system: WPMY1-TP53BP1-CLTA; experiment: as above
Procedure, shortened: as §1

[16] = system: WPMY1-TUBA1B-RELA; experiment: as above
Procedure, shortened: as §1

[17] = system: WPMY1-GM130-SQSTM1; experiment: lowest phenotypically active concentration; higher = less potent
Procedure, shortened: as §1

[18] = system: WPMY1-ACTB-RAB5A; experiment: as above
Procedure, shortened: as §1

[19] = system: HepG2-TP53BP1-CLTA; experiment: as above
Procedure, shortened: as §1

[20] = system: WPMY1-TP53BP1-CLTA; experiment: as above
Procedure, shortened: as §1

Compound | lowest phenotypically active concentration [1] [µM] | phenotypically active [2] | phenotypically active [3] | phenotypically active [4] | phenotypically active [5] | phenotypically active [6] | phenotypically active [7] | phenotypically active [8] | phenotypically active [9] | phenotypically active [10] | phenotypically active [11] | phenotypically active [12] | phenotypically active [13] | phenotypically active [14] | phenotypically active [15] | phenotypically active [16] | lowest phenotypically active concentration [17] [µM] | lowest phenotypically active concentration [18] [µM] | lowest phenotypically active concentration [19] [µM] | lowest phenotypically active concentration [20] [µM]
CNC(=C[N+](=O)[O-])NCCSCc1ccc(CN(C)C)o1 [ranitidine] | 1 | 0 (inactive) | 0 (inactive) | 0 (inactive) | 0 (inactive) | 0 (inactive) | 0 (inactive) | 0 (inactive) | 1 (active) | 0 (inactive) | 0 (inactive) | 0 (inactive) | 0 (inactive) | 0 (inactive) | 0 (inactive) | 0 (inactive) |  |  |  | 
COC(=O)C1=C(C)NC(C)=C(C(=O)OC)C1c1ccccc1[N+](=O)[O-] [nifedipine] |  | 0 (inactive) | 0 (inactive) | 0 (inactive) | 0 (inactive) | 0 (inactive) | 0 (inactive) | 0 (inactive) | 0 (inactive) | 0 (inactive) | 0 (inactive) | 0 (inactive) | 0 (inactive) | 1 (active) | 0 (inactive) | 0 (inactive) | 9 |  |  | 
COC(=O)C1=C(C)NC(C)=C(C(=O)OCCN(C)Cc2ccccc2)C1c1cccc([N+](=O)[O-])c1 (centres undefined) [nicardipine] |  | 0 (inactive) | 0 (inactive) | 0 (inactive) | 0 (inactive) | 0 (inactive) | 0 (inactive) | 0 (inactive) | 0 (inactive) | 0 (inactive) | 0 (inactive) | 0 (inactive) | 0 (inactive) | 1 (active) | 0 (inactive) | 0 (inactive) | 9 |  |  | 
CC(C)[C@H](N)C(=O)OCC(CO)OCn1cnc2c(=O)[nH]c(N)nc21 (some centres undefined) [valganciclovir] |  | 0 (inactive) | 0 (inactive) | 0 (inactive) | 0 (inactive) | 0 (inactive) | 0 (inactive) | 0 (inactive) | 0 (inactive) | 0 (inactive) | 0 (inactive) | 0 (inactive) | 0 (inactive) | 1 (active) | 0 (inactive) | 0 (inactive) | 1 |  |  | 
CCN1C(=O)NC(c2ccccc2)C1=O (centres undefined) [ethotoin] |  | 0 (inactive) | 0 (inactive) | 0 (inactive) | 0 (inactive) | 0 (inactive) | 0 (inactive) | 0 (inactive) | 0 (inactive) | 0 (inactive) | 0 (inactive) | 1 (active) | 1 (active) | 0 (inactive) | 0 (inactive) | 0 (inactive) |  | 3 |  | 
COC(=O)[C@H]1[C@H]2C[C@H]3c4[nH]c5ccccc5c4CCN3C[C@H]2CC[C@@H]1O [Rauwolscine hydrochloride] |  | 0 (inactive) | 0 (inactive) | 0 (inactive) | 0 (inactive) | 0 (inactive) | 0 (inactive) | 0 (inactive) | 0 (inactive) | 0 (inactive) | 0 (inactive) | 0 (inactive) | 0 (inactive) | 1 (active) | 0 (inactive) | 0 (inactive) | 3 |  |  | 
O=c1cc(-c2ccc(O)cc2)oc2cc(O)cc(O)c12 [Apigenin] | 9 | 0 (inactive) | 0 (inactive) | 0 (inactive) | 0 (inactive) | 0 (inactive) | 0 (inactive) | 0 (inactive) | 1 (active) | 1 (active) | 1 (active) | 0 (inactive) | 0 (inactive) | 1 (active) | 1 (active) | 1 (active) | 9 |  | 9 | 3
O=C(Nc1ccccc1)N1CCC(Cc2cnc3ccccc3c2)CC1 |  | 0 (inactive) | 0 (inactive) | 0 (inactive) | 0 (inactive) | 0 (inactive) | 0 (inactive) | 0 (inactive) | 0 (inactive) | 1 (active) | 1 (active) | 0 (inactive) | 0 (inactive) | 0 (inactive) | 0 (inactive) | 0 (inactive) |  |  | 9 | 
COc1ccc(Cn2ccc3ccc(C(=O)NO)cc32)cc1 |  | 0 (inactive) | 0 (inactive) | 0 (inactive) | 0 (inactive) | 0 (inactive) | 0 (inactive) | 0 (inactive) | 0 (inactive) | 0 (inactive) | 0 (inactive) | 0 (inactive) | 0 (inactive) | 1 (active) | 0 (inactive) | 0 (inactive) | 3 |  |  | 
NC(=O)c1ccc(I)c([N+](=O)[O-])c1 | 9 | 0 (inactive) | 0 (inactive) | 0 (inactive) | 0 (inactive) | 0 (inactive) | 0 (inactive) | 0 (inactive) | 1 (active) | 0 (inactive) | 0 (inactive) | 0 (inactive) | 0 (inactive) | 0 (inactive) | 0 (inactive) | 0 (inactive) |  |  |  | 
O=[N+]([O-])c1cc(Cl)ccc1S(=O)(=O)c1ccccc1 | 3 | 0 (inactive) | 0 (inactive) | 0 (inactive) | 0 (inactive) | 0 (inactive) | 0 (inactive) | 0 (inactive) | 1 (active) | 0 (inactive) | 0 (inactive) | 0 (inactive) | 0 (inactive) | 1 (active) | 0 (inactive) | 0 (inactive) | 9 |  |  | 
CC1(C)CC(=O)c2c(S(C)(=O)=O)sc(Cl)c2C1 | 1 | 0 (inactive) | 0 (inactive) | 0 (inactive) | 0 (inactive) | 0 (inactive) | 0 (inactive) | 0 (inactive) | 1 (active) | 0 (inactive) | 0 (inactive) | 0 (inactive) | 0 (inactive) | 1 (active) | 0 (inactive) | 0 (inactive) | 3 |  |  | 
c1ccc(-c2cnn3cc(-c4ccc(OCCN5CCOCC5)cc4)cnc23)cc1 |  | 0 (inactive) | 0 (inactive) | 0 (inactive) | 0 (inactive) | 0 (inactive) | 0 (inactive) | 0 (inactive) | 0 (inactive) | 0 (inactive) | 1 (active) | 0 (inactive) | 0 (inactive) | 0 (inactive) | 0 (inactive) | 0 (inactive) |  |  |  | 
CN/C(=C/[N+](=O)[O-])NCCSCc1csc(CN(C)C)n1 [nizatidine] |  | 0 (inactive) | 0 (inactive) | 0 (inactive) | 0 (inactive) | 0 (inactive) | 0 (inactive) | 0 (inactive) | 0 (inactive) | 1 (active) | 0 (inactive) | 0 (inactive) | 0 (inactive) | 0 (inactive) | 0 (inactive) | 0 (inactive) |  |  | 1 | 
CC(C)C[C@H](NC(=O)OCC1c2ccccc2-c2ccccc21)C(=O)O |  | 0 (inactive) | 0 (inactive) | 0 (inactive) | 0 (inactive) | 0 (inactive) | 0 (inactive) | 0 (inactive) | 0 (inactive) | 0 (inactive) | 0 (inactive) | 1 (active) | 0 (inactive) | 0 (inactive) | 0 (inactive) | 0 (inactive) |  | 9 |  | 
CCCCCCCN(CC)CCCC(O)c1ccc(NS(C)(=O)=O)cc1 (centres undefined) [ibutilide] |  | 0 (inactive) | 0 (inactive) | 0 (inactive) | 0 (inactive) | 0 (inactive) | 0 (inactive) | 0 (inactive) | 0 (inactive) | 0 (inactive) | 0 (inactive) | 0 (inactive) | 0 (inactive) | 1 (active) | 0 (inactive) | 0 (inactive) | 3 |  |  | 
Cc1nc[nH]c1C1CCN(c2nc3cccc4c3n2CCC4=O)CC1 |  | 0 (inactive) | 0 (inactive) | 0 (inactive) | 0 (inactive) | 0 (inactive) | 0 (inactive) | 0 (inactive) | 0 (inactive) | 1 (active) | 0 (inactive) | 0 (inactive) | 0 (inactive) | 0 (inactive) | 0 (inactive) | 0 (inactive) |  |  | 9 | 
CNC(=O)c1ccc(C)c(-n2c(C)cc(OCc3ccc(F)cc3F)c(Br)c2=O)c1 |  | 0 (inactive) | 0 (inactive) | 0 (inactive) | 0 (inactive) | 0 (inactive) | 0 (inactive) | 0 (inactive) | 0 (inactive) | 0 (inactive) | 0 (inactive) | 1 (active) | 0 (inactive) | 0 (inactive) | 0 (inactive) | 0 (inactive) |  | 1 |  | 
Cc1cccc(CCN2CCC(C(=O)c3ccc(NS(C)(=O)=O)cc3)CC2)n1 |  | 0 (inactive) | 0 (inactive) | 0 (inactive) | 0 (inactive) | 0 (inactive) | 0 (inactive) | 0 (inactive) | 0 (inactive) | 0 (inactive) | 0 (inactive) | 0 (inactive) | 0 (inactive) | 1 (active) | 0 (inactive) | 0 (inactive) | 3 |  |  | 
CCN(CC)CCOC(=O)C1(C2CCCCC2)CCCCC1 [dicycloverine] |  |  | 0 (inactive) |  | 0 (inactive) |  | 0 (inactive) | 0 (inactive) | 0 (inactive) | 0 (inactive) | 0 (inactive) | 0 (inactive) | 0 (inactive) | 0 (inactive) | 0 (inactive) | 0 (inactive) |  |  |  | 
COc1ccc(CCN(C)CCCC(C#N)(c2ccc(OC)c(OC)c2)C(C)C)cc1OC (centres undefined) [verapamil] |  | 1 (active) | 0 (inactive) | 1 (active) |  | 1 (active) | 0 (inactive) | 0 (inactive) | 0 (inactive) |  | 0 (inactive) | 0 (inactive) | 0 (inactive) | 0 (inactive) |  | 0 (inactive) |  |  |  | 
CC(C)NCC(O)COc1cccc2ccccc12 (centres undefined) [propranolol] |  |  | 0 (inactive) |  | 0 (inactive) |  | 0 (inactive) | 0 (inactive) | 0 (inactive) | 0 (inactive) | 0 (inactive) | 0 (inactive) | 0 (inactive) | 0 (inactive) | 0 (inactive) | 0 (inactive) |  |  |  | 
